Mtb UGM inh: M. tuberculosis UGM enzyme inhibitors, primary screen, biochemical, fluorescence polarization, single point; purified UGM, fluorescence polarization probe displacement; inhibition, % at 10 µM; hit rate 0.06% among 320,000; in the data active = inhibition above about 10%, passing the limit was not always enough
Rv3671c inh: Rv3671c serine protease inhibitors, primary screen, biochemical, fluorescence polarization, M. tuberculosis H37Rv. inhibition, % at 5.96 µM. hit rate 0.048% among 320,000; in the data active = inhibition above about 38%;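 also: extracellular domain of Rv3671c used as enzyme; 0% = enzyme with DMSO and 100% = no enzyme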
Target sequence (P9WHR9 whole entry, looked up, the tested form may be a part): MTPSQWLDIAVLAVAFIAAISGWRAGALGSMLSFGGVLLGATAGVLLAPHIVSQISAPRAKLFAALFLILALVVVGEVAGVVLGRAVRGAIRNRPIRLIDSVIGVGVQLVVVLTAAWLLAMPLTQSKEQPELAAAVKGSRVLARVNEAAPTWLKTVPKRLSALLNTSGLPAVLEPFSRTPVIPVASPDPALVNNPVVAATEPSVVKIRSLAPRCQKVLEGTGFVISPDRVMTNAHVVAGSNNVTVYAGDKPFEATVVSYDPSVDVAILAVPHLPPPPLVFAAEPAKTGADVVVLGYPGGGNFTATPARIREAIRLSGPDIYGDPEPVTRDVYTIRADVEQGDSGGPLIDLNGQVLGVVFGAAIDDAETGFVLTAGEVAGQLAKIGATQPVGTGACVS
Mtb betalactam: beta-lactam sensitization of Mtb H37Rv, H37Rv | hit rate 0.27% among 330,000 | M. tuberculosis H37Rv growth with meropenem, percent inhibition | inhibition, % at 25 µM; call rule not given here;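 also: growth measured after seven days incubation then overnight dye step; 0% = bacteria only wells and 100% = bacteria with antibiotic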
GDH-TPI counter-1: GDH-TPI coupling enzyme inhibitors, primary screen, artefact control for M. tuberculosis FBA inhibitor project, biochemical, absorbance, full deck; hit rate 1.2% among 360,000; inhibition, % at 4.8 µM; GDH-TPI coupled enzyme counterscreen, NADH absorbance; AID 588335, 2011; in the data active = inhibition above about 30%;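 also: 0% = DMSO wells and 100% = wells lacking the enzyme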
SSB-PriA inh: inhibitors of Klebsiella pneumoniae PriA binding to SSB C-terminal tail, primary screen, biochemical, AlphaScreen; PriA–SSB C-terminal tail interaction (Klebsiella pneumoniae); AlphaScreen SSBct-PriA binding, biotinylated peptide; inhibition, % at 33 µM; hit rate 0.6% among 430,000; AID 1272365, 2023; in the data active = inhibition mostly above about 37%, no sharp cut-off; inactive = mostly below about 20%;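 also: plate controls were negative control peptide for no effect and reference peptide for full effect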
FBA Mtb inh: Mtb FBA enzyme inhibitors, primary screen, biochemical, fluorescence, strain H37Rv. purified M. tuberculosis FBA, fluorescence read-out. hit rate 2.3% among 360,000. inhibition, % at 1 µM;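 also: 0% = vehicle and 100% = reference inhibitor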
Mtb FBA inh conf: M. tuberculosis aldolase blockers, biochemical, fluorescence, strain H37Rv, confirmation; purified M. tuberculosis FBA, fluorescence read-out; hit rate 78% among 5,600; AID 651616, 2012; inhibition, % at 1 µM; shares compounds with FBA Mtb inh;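 also: 0% = vehicle wells and 100% = reference inhibitor wells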
GDH-TPI counter-2: GDH-TPI coupling enzyme inhibitors, artefact control for M. tuberculosis FBA inhibitor project, biochemical, fluorescence, high throughput. inhibition, % at 1 µM. shares compounds with FBA Mtb inh. GDH-TPI coupled enzyme counterscreen. hit rate 81% among 5,600; in the data active = inhibition above about 10%
GDH-TPI DR: GDH-TPI coupling enzyme inhibitors, dose response, artefact control for M. tuberculosis FBA inhibitor project, biochemical, fluorescence, IC50; shares compounds with FBA Mtb inh; GDH-TPI coupled enzyme assay, artifact counterscreen; IC50, µM; hit rate 79% among 170; call rule not given here
Numbers without * were called inactive; · = not tested or not shown; + = active, no number; ! = repeats disagree. Sampled rows, rich in hits. Any-hit rate of the full collection: about 3.2%. Rule as the data show it, unless noted: active = inhibition above about 27%; inactive = the rest.

SMILES	Mtb UGM inh	Rv3671c inh	Mtb betalactam	GDH-TPI counter-1	SSB-PriA inh	FBA Mtb inh	Mtb FBA inh conf	GDH-TPI counter-2	others
Cc1cccc(NS(=O)(=O)c2ccccc2)n1	-0.1	-6.4	3.3	2.2	-3.1	29.1*	69.2*	59.2*
Cc1ccc(C2Nc3ccccc3C(=O)N2CCCN2CCOCC2)cc1 (stereo not drawn)	2.5	2.2	-2.0	5.4	-2.9	58.7*	102.0*	108.0*
O=C1N/C(=N/N=C/c2ccccc2O)SC1Cc1ccc(F)cc1 (stereo not drawn)	0.8	1.8	99.4	26.6	·	2.1	·	·
COc1ccc(-c2csc(-c3ccccn3)n2)cc1	·	·	·	·	-52.0	·	·	·
COc1ccc(-c2cn3cccnc3n2)cc1NC(=O)Nc1cccc(Cl)c1	·	·	·	·	11.0	·	·	·
Cc1ccc(C(=O)/C=C/Nc2ccccc2C(N)=O)o1	-0.8	4.2	-0.4	20.0	·	31.8*	41.5*	23.8*
COc1cccc2[nH]c(C(=O)NCCCN3CCCC3=O)cc12	-0.4	-5.8	4.5	-0.8	-5.3	59.0*	142.6*	115.5*
COc1ccc2c(c1)nc(NCCO)n2C	1.8	0.7	48.0	-6.4	-9.8	37.4*	187.3*	169.9*
COc1ccccc1C(=O)NCCCNc1nc2cc(C)cc(C)c2cc1C#N	·	·	·	-3.8	·	42.5*	+	145.7*
CC(=O)Oc1ccc2c(C)cc(=O)[nH]c2c1	-2.9	7.3	73.3	8.2	-15.2	58.1*	9.9	-2.6
Cc1cc(C)c2c(n1)sc1c(N3CCC(C(=O)NCc4ccc5c(c4)OCO5)CC3)ncnc12	·	·	·	·	-4.0	·	·	·
CCNC(=S)Nc1ccc2c(c1)c(=O)n(C)n2Cc1cccc(C(F)(F)F)c1	·	·	·	3.1	·	80.5*	190.1*	149.7*
CCOC(=O)C1CCCN(c2oc(-c3ccc(F)cc3)nc2C#N)C1 (stereo not drawn)	1.1	-7.7	2.2	3.1	20.7	30.4*	+	196.9*
CC(C)(C)C(=O)OCC12CCC(O1)C1(C)C(=O)OCC21 (stereo not drawn)	5.2	8.3	-2.5	-0.4	-11.7	46.9*	-6.5	-4.4
C[C@@H](O)CN=c1cc(-c2ccccc2)oc2ccc(Cl)cc12	·	·	·	·	-11.8	·	·	·
Oc1ccc(C2=NN(c3ccccc3)C(c3ccc(F)cc3)C2)cc1 (stereo not drawn)	1.9	0.3	12.3	-6.6	1.2	101.2*	165.1*	148.3*
CC1CC(C)CN(C(=O)c2ccc3c(c2)N(Cc2ccccc2)CCS3)C1 (stereo not drawn)	3.5	9.5	-7.0	7.9	-3.1	10.0	·	·
Cc1ccc2nc(-c3ccccc3)c(=O)n(C)c2c1	·	·	·	·	1.0	·	·	·
CCC1CCCN1Cn1cnc2c([nH]c3ccc(OC)cc32)c1=O (stereo not drawn)	3.3	0.2	-10.2	9.9	-5.9	53.7*	94.3*	74.0*
C=CCNC(=O)C(=O)NC[C@@H](c1cccs1)S(=O)(=O)c1cccs1	·	·	·	·	-16.0	·	·	·
Oc1ccccc1C=Nc1cccc2ccccc12	2.2	-6.2	4.0	-7.0	12.5	42.4*	15.3	-2.7	GDH-TPI DR=9.29*
CCCSc1nnc(NC(=O)c2sc3nc(-c4cccs4)ccc3c2N)s1	3.0	-0.3	·	36.5*	-8.5	43.2*	153.4*	115.6*
COc1cc2[nH]c3c(=O)n(CCN4CCOCC4)cnc3c2cc1OC	1.9	5.2	0.4	7.7	-11.8	59.6*	+	+
N#Cc1nc(-c2ccc(Cl)cc2)oc1NCc1cccc2c1OCO2	-1.7	-4.8	0.3	-3.5	-6.3	27.3*	109.8*	89.0*
N#CCCn1cc(C(N)=O)c(-c2cccs2)n1	-2.4	1.3	-0.1	-6.1	-9.6	28.6*	74.5*	62.8*
SMILES	Mtb UGM inh	Rv3671c inh	Mtb betalactam	GDH-TPI counter-1	SSB-PriA inh	FBA Mtb inh	Mtb FBA inh conf	GDH-TPI counter-2	others
CC(C)C(OC(=O)c1ccco1)C(=O)NCc1ccc2c(c1)OCO2 (stereo not drawn)	0.7	0.9	-4.4	1.5	-9.3	73.9*	134.6*	83.6*
CCOC(=O)c1sc(Nc2nc3c(OC)cccc3s2)nc1C	-0.4	6.5	-2.3	0.9	-18.0	66.0*	64.0*	56.7*
Cc1cc(OCc2nn[nH]n2)c2c3c(c(=O)oc2c1)CCCC3	-0.7	-9.6	-4.5	10.1	-6.2	83.7*	58.7*	47.2*
O=C(O)c1ccc2nc(-c3ccccc3)c(-c3ccccc3)nc2c1	-0.8	0.5	-3.8	12.5	13.9	29.6*	59.4*	34.2*
Cc1ccc(NC(=O)Cn2c(/C=C/c3ccccc3)nc3ccccc32)cc1C	0.4	-2.0	-3.3	10.4	-10.8	29.4*	67.7*	53.0*
COc1ccc(N2CC(C(=O)N3CCN(c4ccccc4F)CC3)CC2=O)cc1 (stereo not drawn)	-1.0	-1.6	1.5	2.7	-1.3	1.5	·	·
COc1ccc(OC)c(/C=N\NC(=O)c2c(C)nc3cc(C)ccn23)c1	-1.1	1.9	-4.8	16.9	·	60.4*	+	+
O=C(Nc1ccc2oc(-c3cccnc3)nc2c1)c1ccco1	-2.7	-8.0	-14.6	3.8	3.3	29.4*	-2.2	-6.3
CC(C)=CC(=O)O[C@@H]1Cc2c(ccc3ccc(=O)oc23)OC1(C)C	-3.9	2.7	-1.8	16.2	-15.9	32.5*	34.6*	25.7*
CCOC(=O)c1c(-c2cccc([N+](=O)[O-])c2)cn2ccccc12	-0.8	10.8	-0.3	1.6	7.7	-8.8	·	·
O=S(=O)(Cc1ccc(Cl)cc1)c1ccc(NCc2ccccn2)nn1	·	·	·	·	0.0	·	·	·
O=C1c2ccccc2NC(c2ccccc2Br)N1CCCN1CCOCC1 (stereo not drawn)	-2.1	-4.1	1.1	2.2	-11.7	16.1	·	·
COCCNC(=O)c1cc2c(-c3ccc(Cl)cc3)nn(C)c2s1	1.0	-20.3	28.2	5.3	-6.3	79.0*	69.3*	53.8*
COc1ccc(S(=O)(=O)CCCC(=O)Nc2nc(-c3ccc(F)cc3F)cs2)cc1	·	·	·	·	-9.0	·	·	·

Assay outcomes from PubChem BioAssay.
